HepG2 tox: counter-screen for TGF-b inhibitors: cytotoxicity in HepG2 cells. HepG2 CAGA-GFP viability, ATP luminescence, 18 h. Potency, µM (highest dose often 46.1 µM), inactives show at the highest dose activity change, negative = cytotoxicity, actives largely listed as cytotoxic. 410,000 tested, 0.76% active; further: potency means the concentration at half of the fitted maximal effect
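CellTiter-Glo luminescence gave cytotoxicity after 18 hours at 37 degrees C. The cells were HepG2 CAGA-GFP in 1% FBS DMEM, stimulated with 500 pg/mL TGF-beta after compound addition. %Activity was normalised to no-cell wells (complete cell-killing) and DMSO (no toxicity), and curves were fitted and classified.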
TDP1 cell noCPT: qHTS for Inhibitors of human tyrosyl-DNA phosphodiesterase 1 (TDP1): qHTS in cells in absence of CPT; DT40 Tdp1-/- hTDP1 cells, no CPT, ATP luminescence, 48 h; Potency, µM (top dose mostly 46.2 µM), without a hit: top-dose activity change, negative = growth inhibition, usual class: inhibitors; 420,000 tested, 15% active; further: potency means the concentration at half of the fitted maximal effect; on the % scale 0 is the no-effect control and ±100 the full control effect; nearly all actives have a fitted effect of over 55% in size
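DT40 Tdp1-/-;hTDP1 cells, no CPT (DMSO vehicle only), 400 cells/well; compounds pin-transferred; ≥48 hr, 37 °C; CellTiter-Glo 30 min RT dark, luminescence read.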
DT40 TDP1 CPT: growth inhibition of DT40 Tdp1-/-;hTDP1 cells with camptothecin (screen for TDP1 inhibitors) | chicken DT40 Tdp1-/-;hTDP1 cells + 20 nM CPT, ATP luminescence, 48 h | Potency, µM (top dose mostly 46.2 µM), inactives show at the highest dose activity change, negative = growth inhibition, most hits filed as inhibitors | 420,000 tested, 12% active; further: potency means the concentration at half of the fitted maximal effect; on the % scale 0 is the no-effect control and ±100 the full control effect; nearly all actives have a fitted effect of over 55% in size
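Chicken DT40 Tdp1-/- cells complemented with human TDP1, 400 cells/well, exposed to compounds plus 20 nM camptothecin for at least 48 h at 37 C; viability read as ATP content by CellTiter-Glo luminescence.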
TDP1 inh: blocks human tyrosyl-DNA phosphodiesterase 1; Q9NUW8; recombinant TDP1, AlphaScreen DNA substrate cleavage; Potency, µM (doses to about 130 µM), for the others: at the highest dose activity change, negative = inhibition, hits mostly inhibitors; 350,000 tested, 0.28% active; further: potency means the concentration at half of the fitted maximal effect; on the % scale 0 is the no-effect control and ±100 the full control effect; nearly all actives have a fitted effect of over 40% in size
Target sequence (Q9NUW8 whole entry, looked up): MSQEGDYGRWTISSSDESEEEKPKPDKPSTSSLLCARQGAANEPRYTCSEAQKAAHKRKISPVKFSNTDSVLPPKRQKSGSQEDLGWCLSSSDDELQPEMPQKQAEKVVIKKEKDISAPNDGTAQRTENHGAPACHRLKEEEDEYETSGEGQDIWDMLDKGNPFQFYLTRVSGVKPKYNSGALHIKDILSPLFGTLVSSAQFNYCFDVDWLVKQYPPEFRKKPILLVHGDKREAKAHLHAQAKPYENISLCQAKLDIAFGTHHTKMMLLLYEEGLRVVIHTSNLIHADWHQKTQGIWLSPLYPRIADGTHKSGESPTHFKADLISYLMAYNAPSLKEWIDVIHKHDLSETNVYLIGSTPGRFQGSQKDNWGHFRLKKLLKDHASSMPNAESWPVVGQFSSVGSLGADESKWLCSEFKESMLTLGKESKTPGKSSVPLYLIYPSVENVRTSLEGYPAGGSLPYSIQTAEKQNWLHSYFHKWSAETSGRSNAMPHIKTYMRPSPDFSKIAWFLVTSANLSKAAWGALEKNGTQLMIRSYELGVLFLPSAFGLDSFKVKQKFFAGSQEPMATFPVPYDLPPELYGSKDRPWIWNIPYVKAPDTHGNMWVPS
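Signal: AlphaScreen proximity between streptavidin donor and anti-FITC acceptor beads on intact substrate. Reaction: Tdp1 1 nM, substrate 15 nM final, 5 min RT after 15 min compound preincubation.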
IL1B secr inh: inflammasome signaling inhibition, IL-1 beta readout; THP-1 LPS/ATP IL-1B secretion, AlphaLISA, 16 h; stronger effect = lower value; activity change, % at 57.5 µM; 360,000 tested, 4.7% active; AID 743279; in the data active means activity change below about -50%; inconclusive means mostly about -30% to -49%; further: on the % scale 0 is the no-effect control and ±100 the full control effect
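THP-1 cells pretreated 1 hr with compounds (up to 57.5 uM final), then stimulated with LPS (250 ng/mL final) plus ATP (1.25 mM final); secreted IL-1B measured by AlphaLISA after 16 hr, decreased signal indicating inhibition.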
TGFb SMAD3 inh: TGF-b pathway inhibition | Potency, µM (series often up to 46.1 µM), without a hit: top-dose activity, negative = inhibition, actives largely listed as inhibitors | 410,000 tested, 1.2% active | HepG2 CAGA-GFP TGF-b/SMAD3 reporter, GFP fluorescence, 18 h; TGF-beta stimulated, 500 pg/mL final; further: potency means the concentration at half of the fitted maximal effect; on the % scale 0 is the no-effect control and ±100 the full control effect; nearly all actives have a fitted effect of over 65% in size
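Per well, imaged GFP fluorescence of HEPG2 CAGA-GFP cells gives the signal; cells get compound, then TGF-beta (500 pg/mL final), 18 h at 37 degrees C; %Activity versus -TGF-beta and +DMSO controls.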
An asterisk follows results filed as active; ? = inconclusive; . = not tested or not shown; ! = not active in a repeat; [ ] = remark or other dose. Sampled rows, rich in hits. Any-hit rate of the full collection: about 19%. Unless noted, the call rests on the fitted dose curve; in most records, active means well fitted curve in the direction sought with a large enough effect; inconclusive means small, poorly fitted or top-dose-only effect, or another doubt; inactive means no such curve, though single readings can be large; an effect the other way counts as inactive or inconclusive.

SMILES	HepG2 tox	TDP1 cell noCPT	DT40 TDP1 CPT	TDP1 inh	IL1B secr inh	TGFb SMAD3 inh
CCC(C)[C@H](NC(=O)N1CCn2c1nc1ccccc12)C(=O)NCCc1ccc(OC)c(OC)c1 (some centres undefined)	-36%	16µM*	15µM*	2%	-9	?
COC(=O)c1c(NC(=O)c2c(OC)cccc2OC)sc2c1CCCC2	-34%	?	?	-12%[12.3 µM]	.	?
NC(=O)N/N=C\c1cc(Br)ccc1O	-27%	?	-10%	5%	-9	-3%
O=C(CSc1ccccc1)NCc1ccc2c(c1)CCN2C(=O)c1ccc(Cl)cc1	-12%	?	-12%	0%	.	1%
COC(=O)C1=C(C)N(C(C)C)C(=O)C1(NC(=O)c1ccc(C(C)(C)C)cc1)C(F)(F)F (centres undefined)	-44%	?	?	7%	.	-13%
Cc1ccc(CNC(=O)C2CCCN(Cc3nc(-c4cccc(C)c4)oc3C)C2)cc1 (centres undefined)	16µM*	?	18µM*	10%	.	?
COc1cc(-c2cc(NC=O)c3ncc(-c4ccc(F)cc4)n3c2)cc(OC)c1OC	-17%	?	?	.	-24	26%
Cc1c(C(=O)Nc2cccc(Cl)c2)oc2ccc(S(=O)(=O)N3CCCCCC3)cc12	-1%	?	23µM*	5%	.	15%
Cc1cccc(C)c1NC(=O)C(=O)NCC(c1ccc2c(c1)OCO2)N1CCOCC1 (centres undefined)	-15%	-4%	5%	-2%	.	10%
COc1ccc(C(O)c2nc(-c3ccccc3)cs2)cc1 (centres undefined)	-30%	10µM*	13µM*	.	7	-22%
O=C(NO)c1ccccc1	.	22µM*	24µM*	9%	.	.
CNCCNC[C@H](Cc1cccc2ccccc12)NCCc1ccccc1	-28%	?	?	2%	?	2%
COc1ccccc1Cc1nc2ccccc2nc1SCC(=O)NCCc1ccccc1	-15%	-22%	-16%	-3%	.	1%
O=C(COC(=O)CNC(=O)c1ccccc1)Nc1cc(C(F)(F)F)ccc1Cl	.	.	.	-1%	.	.
Cc1ccc(NC(=O)c2ccc(NCCN)c([N+](=O)[O-])c2)cc1Cl	18µM*	21µM*	?	-1%	-16	?
O=C(NNc1nc(-c2ccc(Br)cc2)cs1)c1ccco1	-38%	16µM*	18µM*	-3%	-2	?
O=C(Nc1ccc(N2CCC(c3ccccc3)C2)c(C(=O)O)c1)c1ccc(Cl)cc1 (centres undefined)	-38%	?	?	-4%	.	-24%
CCCn1c(COc2ccc(C(=O)O)cc2)nc2ccccc21	-32%	0%	-14%	.	17	12%
C=CCN1CCN(c2nc3ccccc3nc2C#N)CC1	.	?	-6%	15%	.	.
CC(C)CN(C(=O)COC(=O)CCCc1c[nH]c2ccccc12)c1c(N)n(Cc2ccccc2)c(=O)[nH]c1=O	-5%	-3%	-18%	0%	-21	-2%
CCn1c2ccccc2c2cc(CN3CCN(Cc4ccccc4Cl)CC3)ccc21	-33%	?	?	-1%[2.28 µM]	.	?
COc1cc(NC(=O)c2sc3nc(C)nc(N4CCOCC4)c3c2C)cc(OC)c1OC	-12%	12µM*	21µM*	3%	?	-5%
COc1ccc(/C=C/c2nc3ccccc3c(=O)n2-c2cccc(C(F)(F)F)c2)cc1	-22%	12µM*	5.8µM*	3%	.	?
COc1ccc(/C=C2\SC(N3CCCCC3)=NC2=O)cc1OC	-4%	21µM*	-17%	.	-28	0%
Cc1noc(C)c1CSc1nc2ccccc2n1C	-1%	-10%	?	5%	-25	2%
SMILES	HepG2 tox	TDP1 cell noCPT	DT40 TDP1 CPT	TDP1 inh	IL1B secr inh	TGFb SMAD3 inh
Cc1cc(Cl)c(OCCCNCc2ccccc2)c(Br)c1	10µM*	18µM*	?	2%	?	?
COc1ccc(CNS(=O)(=O)CCNCCc2ccccc2)cc1	-15%	?	2%	.	-6	-14%
COc1ccc(NC(=O)c2cc(-c3cc(Cl)ccc3O)n[nH]2)c(OC)c1	-8%	-37%	-7%	.	-11	10%
CC12CC3(C)CC(C)(C1)CC(C(=O)NC1=NCCS1)(C2)C3	7%	?	23µM*	.	23	?
Cc1ccc(SCC(=O)c2c(C)nc3ccccn23)cc1	-24%	10µM*	21µM*	4%	?	-21%
O=C(NC1CC(=O)N(c2ccc(F)cc2)C1)c1ccc2c(c1)OCO2 (centres undefined)	-3%	-18%	-7%	8%	.	-21%
CCOC(=O)C(Cc1ccccc1)NC(=O)CCc1c(C)nc2nc(C)nn2c1C (centres undefined)	-11%	23µM*!	?	2%	?	17%
CC1C=CCC2C(=O)N(c3cccc(C(=O)Nc4ccc(F)cc4)c3)C(=O)C12 (centres undefined)	5%	-15%	-25%	4%[56.1 µM]	-2	5%
CCOc1ccc(CN2CCN(Cc3cc4ccccc4[nH]3)CC2CCO)cc1 (centres undefined)	-2%	?	?	0%	-6	?
CN(Cc1cccc(F)c1)C(=O)Cc1ccc(S(=O)(=O)N2CCOCC2)s1	-22%	?	-20%	8%	4	0%
CCN(CC)S(=O)(=O)c1cc(-c2nn(C)c(=O)c3ccccc23)ccc1C	-31%	16µM*	23µM*	.	38	0%
CC1Cc2ccccc2N1S(=O)(=O)c1cnc[nH]1 (centres undefined)	0%	-2%	1%	2%	-21	9%
CCOc1ccc(NC(=O)C2CSC(c3ccncc3)=N2)cc1 (centres undefined)	-9%	?	23µM*	3%	-11	0%
CC[C@H](C)[C@H](NC(=O)[C@H](C)NC(=O)CNC(=O)[C@H](CCCCN)NC(=O)[C@H](CC(N)=O)NC(=O)[C@H](CO)NC(=O)CN)C(=O)N[C@H](C(=O)NCC(=O)N[C@@H](CC(C)C)C(=O)N[C@@H](CCSC)C(=O)O)[C@@H](C)CC	.	.	.	8%	.	.
COc1ccc(/C=N/NC(=O)c2cccc([N+](=O)[O-])c2)cc1OC(=O)c1ccc(C)cc1	-16%	?	?	3%	26	-15%
Cc1cc(Cl)c(OCCCN2CCCCC2)c(Br)c1	-27%	?	-7%	-6%	-79*	2%
